The whole screen tested about 340,000 compounds, of which about 2,100 (0.62%) were called active.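 How the source made its calls: active means first-screen hits whose inhibition reached a set limit at any dose in the follow-up dose series; inconclusive means inhibition above the set first-screen limit but never retested; inactive means the rest.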 These entries were drawn from the full list. Potency and affinity values are given separately.

One may read the inhibition as the change of the read-out against control, counted positive when it falls.

The target of this experiment is Rac GTPase-activating protein 1 (Homo sapiens) (UniProt Q9H0H5). Put plainly: MgcRacGAP GTPase-activating activity inhibitors, confirmation, biochemical, ADP Hunter fluorescence, primary and confirmatory (AID 624330).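 Further: fluorescence reports GDP produced by GAP-driven GTP hydrolysis.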 The conditions noted are these: MgcRacGAP-stimulated Rac1 GTP hydrolysis, at 30 µM, hits give high values, GST-tagged Rac1 F28L mutant substrate.
Rac GTPase-activating protein 1 (Homo sapiens), sequence (Q9H0H5 whole entry, looked up): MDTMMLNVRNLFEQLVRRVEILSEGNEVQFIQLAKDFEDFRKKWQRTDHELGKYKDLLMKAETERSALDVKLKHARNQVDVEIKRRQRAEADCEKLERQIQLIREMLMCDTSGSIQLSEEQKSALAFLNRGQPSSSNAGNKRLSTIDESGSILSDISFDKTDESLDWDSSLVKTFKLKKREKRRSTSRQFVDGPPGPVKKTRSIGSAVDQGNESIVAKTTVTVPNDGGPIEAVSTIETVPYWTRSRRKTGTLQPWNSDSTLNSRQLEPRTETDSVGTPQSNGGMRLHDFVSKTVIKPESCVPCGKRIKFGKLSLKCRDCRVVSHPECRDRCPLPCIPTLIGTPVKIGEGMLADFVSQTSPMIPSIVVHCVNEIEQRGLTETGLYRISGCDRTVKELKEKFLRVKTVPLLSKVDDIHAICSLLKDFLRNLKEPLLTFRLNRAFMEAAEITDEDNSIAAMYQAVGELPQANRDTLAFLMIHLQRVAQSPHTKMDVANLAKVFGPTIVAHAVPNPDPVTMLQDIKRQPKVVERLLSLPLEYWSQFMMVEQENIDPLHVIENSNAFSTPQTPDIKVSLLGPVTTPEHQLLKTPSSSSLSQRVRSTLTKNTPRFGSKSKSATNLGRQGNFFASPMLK
For the molecule `CCCCCCCn1c2c(c(=N)c3ccccc31)CCC2`, the inhibition was 9.88% (inactive).

With `CCCCCn1c2c(c(=N)c3ccccc31)CCC2`, the inhibition is 7.04% (inactive).

As to `O=C(CN1CCC(NC(=O)Nc2ccccc2)CC1)Nc1ccccc1F`, the inhibition is 5.94% (inactive).

Take `Cc1ccc(S(=O)(=O)N(C)c2ccccc2C(=O)N2CCOCC2)cc1`: the inhibition is 6.35% (inactive).

For `O=C(Cc1ccc(Br)cc1)NCCc1ccc(F)cc1`, the inhibition was 9.29% (inactive).

For `COc1ccc(S(=O)(=O)NC(C)C(=O)N2CCCC2)cc1Cl` (stereo unspecified), the inhibition is 1.21% (inactive).

As for `COc1ccc(-c2csc(Nc3ccccc3)n2)cc1`, the inhibition is 15.5% (inactive).

For `Cc1ccnc(Nc2nc(-c3ccc(O)cc3O)cs2)c1`, the inhibition was 15.2% (inactive).

As to `CN(C)c1ccc(Nc2nc(-c3cccnc3)cs2)cc1`, the inhibition is 14.4% (inactive).

Turning to `CCOc1ccc(Nc2nc(-c3cccnc3)cs2)cc1`, the inhibition is 6.12% (inactive).

Turning to `COc1cccc(Nc2nc(-c3cccnc3)cs2)c1`, the inhibition was 10.7% (inactive).

With `Cc1cccc(Nc2nc(-c3ccc(O)cc3O)cs2)n1`, the inhibition was -2.8% (inactive).

Consider `Cc1ccc(-c2csc(Nc3ccccn3)n2)cc1`, for which the inhibition is 14% (inactive).

In the case of `c1ccc(-c2csc(Nc3ccccn3)n2)cc1`, the inhibition is 13.5% (inactive).

On to `Cc1cccc2cc(COC(=O)COc3ccccc3)c(=O)[nH]c12`, for which the inhibition was 12% (inactive).

Consider `CCC(=O)Oc1ccc(NC(=O)CSCc2ccccc2)cc1`, for which the inhibition is 13.9% (inactive).

Take `COc1ccc(CCNC(=O)COC(=O)Cc2ccccc2[N+](=O)[O-])cc1`: the inhibition is 3.96% (inactive).

Consider `CCOC(=O)c1ccc(S(=O)(=O)N2CC(=O)Nc3ccccc32)cc1`, for which the inhibition was 8.64% (inactive).

As to `Cc1nc2ncccn2c1-c1csc(Nc2ccccc2)n1`, the inhibition was 11% (inactive).

Take `c1coc(CNc2nc(-c3ccncc3)cs2)c1`: the inhibition is 5.25% (inactive).

Turning to `Cc1ccc(Nc2nc(-c3c(C)nc4ncccn34)cs2)cc1`, the inhibition was 11.3% (inactive).

For `c1cncc(Nc2nc(-c3ccncc3)cs2)c1`, the inhibition was 6.09% (inactive).

Turning to `CC(=O)Nc1ccc(-c2csc(Nc3ncccn3)n2)cc1`, the inhibition was 7.36% (inactive).

As to `c1ccc(-c2csc(Nc3ncccn3)n2)cc1`, the inhibition is 0.5% (inactive).

With `c1ccc(-c2csc(Nc3cccnc3)n2)cc1`, the inhibition was 3.24% (inactive).

In the case of `COc1ccc(-c2csc(NCc3ccco3)n2)cc1`, the inhibition is 12% (inactive).

In the case of `O=C(O)CN1C(=O)NC2(CCc3ccccc32)C1=O` (stereo unspecified), the inhibition was 2.93% (inactive).

As to `Cc1noc(C)c1S(=O)(=O)N1CCCC(C(=O)NCC2CCCO2)C1` (stereo unspecified), the inhibition is 4.53% (inactive).

As to `CC(C)c1ccc(NC2CCCN(C(=O)CN3CCOC3=O)C2)cc1` (stereo unspecified), the inhibition was 8.4% (inactive).

Consider `CC(C)c1ccc(NC2CCCN(C(=O)CCN3CCCO3)C2)cc1` (stereo unspecified), for which the inhibition was 2.53% (inactive).

Turning to `CC(C)c1ccc(NC2CCCN(C(=O)CCN3Cc4ccccc4C3=O)C2)cc1` (stereo unspecified), the inhibition is 4.84% (inactive).

For the molecule `COc1ccc(NC2CCCN(C(=O)CCCN3CCCCC3=O)C2)cc1` (stereo unspecified), the inhibition is 29.9% (inactive).

As to `COc1ccc(NC2CCCN(C(=O)CCN3CCOCC3)C2)cc1` (stereo unspecified), the inhibition is 12.5% (inactive).

For the molecule `COc1ccc(NC2CCCN(C(=O)CN3CCOC3=O)C2)cc1OC` (stereo unspecified), the inhibition was 22.5% (inactive).

In the case of `CN1OC[C@@H]2CN(Cc3cc(Cl)cc(Cl)c3)[C@H](c3cccc(-c4ccc(C#N)cc4)c3)C[C@@H]21`, the inhibition was 13.8% (inactive).

In the case of `COc1ccc(OCc2nnc(SCC(=O)N3CCCC3)o2)cc1`, the inhibition was 5.88% (inactive).

Regarding `CC1CN(Cc2ccccc2Cl)CC(C)O1` (stereo unspecified), the inhibition was 16.3% (inactive).

For `O=C(COc1ccccc1[N+](=O)[O-])Nc1cccc(C(=O)Nc2ccccc2C(=O)O)c1`, the inhibition was 17.3% (inactive).

In the case of `C=CCC1NS(=O)(=O)O[C@H](CCCC)[C@@H]1O` (stereo partly specified), the inhibition was -14.4% (inactive).

Take `O=C(O)CCC(=O)OCCc1cc2ccccc2c(=O)o1`: the inhibition is -1.63% (inactive).

For the molecule `O=C(c1ccc(=O)n(Cc2ccc(Cl)c(Cl)c2)c1)N1CCOCC1`, the inhibition was 1.2% (inactive).

Regarding `CC(C)N1C(=O)CSC1c1ccc(Br)cc1` (stereo unspecified), the inhibition is 9.21% (inactive).

Consider `Cc1ccccc1/C=N/NC(=O)c1cccnc1`, for which the inhibition is 4.63% (inactive).

For the molecule `O=C(N/N=C/c1cccc2ccccc12)c1cccnc1`, the inhibition was 7.15% (inactive).

On to `Cc1ccsc1/C=N/NC(=O)c1cccnc1`, for which the inhibition was 6.67% (inactive).

As for `COc1ccc(/C=N/NC(=O)c2cccnc2)c2ccccc12`, the inhibition was 10.9% (inactive).

Turning to `COc1ccccc1CNC(=O)CCNS(=O)(=O)/C=C/c1ccc(C)cc1`, the inhibition is -0.75% (inactive).

As to `Nc1ccc(Br)c2cccnc12`, the inhibition was 9.68% (inactive).

Regarding `COc1cc(NC(=O)c2cccnc2SC)cc(OC)c1OC`, the inhibition is 9.4% (inactive).

Consider `COc1cc(NC(C)CCCN)c2ncccc2c1` (stereo unspecified), for which the inhibition is -2.49% (inactive).

On to `COc1cc(N)c2ncccc2c1Cl`, for which the inhibition is 7.55% (inactive).

For `COc1cc(N)c2ncccc2c1Br`, the inhibition is 20% (inactive).

In the case of `COc1cc(NC(C)CCCN)c2ncccc2c1Oc1ccccc1` (stereo unspecified), the inhibition is 1.99% (inactive).

As for `CCOC(=O)N1CCN(c2ccc(N3C(=O)CCCC3=O)cc2[N+](=O)[O-])CC1`, the inhibition is 4.36% (inactive).

With `O=C(CCNS(=O)(=O)c1ccc2[nH]c(=O)oc2c1)Nc1ccccc1`, the inhibition was -24.4% (inactive).

Take `COc1ccc(OC)c(C(C[N+](=O)[O-])c2c(C)cc3ccccn23)c1` (stereo unspecified): the inhibition is 5.52% (inactive).

In the case of `Cc1c(N2CCCCC2)[nH]c2ccccc12`, the inhibition was 8.41% (inactive).

Consider `Cc1cccc(OCC(=O)Nc2ccc(N3CCN(C(=O)c4ccco4)CC3)cc2)c1C`, for which the inhibition is 8.56% (inactive).

For `COc1cc(CNc2ncc(-c3ccc(Br)cc3)n2C)cc(OC)c1OC`, the inhibition is 29.8% (inactive).

`Cn1c(-c2ccc(Br)cc2)cnc1NCc1cccnc1`: the inhibition was 18.7% (inactive).

`Cn1c(-c2ccc(F)cc2)cnc1NCc1cccc(F)c1`: the inhibition is 9.97% (inactive).

With `Cn1c(-c2cccc(Br)c2)cnc1NCc1cccnc1`, the inhibition is 29.7% (inactive).

As for `Cn1c(-c2ccc(F)cc2)cnc1NCc1ccc(F)cc1`, the inhibition was 16.6% (inactive).

As to `Cn1c(-c2ccc(Br)cc2)cnc1NCc1ccc(C#N)cc1`, the inhibition was 21.2% (inactive).

In the case of `C[C@H](CO)N1C[C@H](C)[C@@H](CN(C)S(=O)(=O)c2ccc(F)cc2)Oc2c(NC(=O)Cc3ccccc3)cccc2C1=O`, the inhibition was 9.78% (inactive).

On to `CCCc1nc2ccccc2c(=O)n1NC(=O)c1c(O)c2ccccc2n(C)c1=O`, for which the inhibition was -1.3% (inactive).

Source of the values: PubChem BioAssay AID624330 (Southern Research Specialized Biocontainment Screening …, 2012).
